SMN2 splice enh: SMN2 splice variant enhancement. actives 2.8% (n = 210,000). HEK293 SMN2-luciferase splicing reporter, luminescence, 30-36 h. Potency, µM (series often up to 46.1 µM), without a hit: at the top dose activity change, positive = activation, most hits filed as activators; also: % of control where 0% means no effect; nearly all actives have a fitted effect of over 55% in size
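qHTS luciferase splicing reporter: luminescence rises when SMN2 exon 7 is included in transfected HEK293 cells. Compound exposure lasted 30-36 h at 37C, with 4.5 mM final sodium butyrate as control, followed by a ONE-Glo read.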
FLuc counter: inhibits or activates purified firefly luciferase, miR-21 counter-screen; AID 588342; actives 6.9% (n = 360,000); purified FLuc, Km substrates, luminescence inhibition; Potency, µM (titrated, usually from 57.5 µM), inactives show top-dose activity change, negative = inhibition, hits mostly inhibitors;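 also: plate controls were vehicle for no effect and reference inhibitor for full effect; nearly all actives have a fitted effect of over 55% in size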
Target sequence (P08659 whole entry, looked up): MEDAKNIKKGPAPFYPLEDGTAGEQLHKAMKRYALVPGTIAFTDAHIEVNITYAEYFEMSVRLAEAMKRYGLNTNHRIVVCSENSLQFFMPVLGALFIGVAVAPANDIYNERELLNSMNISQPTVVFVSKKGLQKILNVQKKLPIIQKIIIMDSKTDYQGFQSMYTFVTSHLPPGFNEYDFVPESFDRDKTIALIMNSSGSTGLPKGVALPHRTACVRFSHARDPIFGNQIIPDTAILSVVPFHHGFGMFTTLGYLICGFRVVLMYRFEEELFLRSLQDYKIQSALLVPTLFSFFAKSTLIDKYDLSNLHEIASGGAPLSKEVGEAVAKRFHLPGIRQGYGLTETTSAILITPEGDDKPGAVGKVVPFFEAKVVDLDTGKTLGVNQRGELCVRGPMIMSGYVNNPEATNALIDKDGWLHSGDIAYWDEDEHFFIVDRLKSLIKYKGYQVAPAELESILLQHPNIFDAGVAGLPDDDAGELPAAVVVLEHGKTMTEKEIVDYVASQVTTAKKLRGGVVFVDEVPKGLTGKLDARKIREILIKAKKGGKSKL
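Biochemical qHTS of compounds, final roughly 60 µM downward over six points, against 10 nM purified firefly luciferase using Km concentrations of substrates (10 uM D-luciferin, 10 uM ATP) in Tris acetate pH 7.5 buffer; luminescence output.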
Rab9 prom act: activators of Rab9 promoter. Huh7 Rab9 promoter-luciferase reporter, luminescence, 24 h. Potency, µM (highest dose often 9.22 µM), inactives show top-dose activation, negative = inhibition, most hits filed as activators. actives 2.8% (n = 320,000). AID 485297; also: % of control where 0% means no effect; nearly all actives have a fitted effect of over 60% in size
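Steps: seed 1500 Huh7 Rab9-luc cells per well, rest 2 h at 37 °C; add compound in DMSO; incubate 24 h; add luciferase reagent, 10 min ambient; read luminescence.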
Luc counter: Kinase-Glo luciferase inhibition (counter-screen) | Q27757 | Kinase-Glo luciferase, ATP luminescence, 8 min | Potency, µM (titrated, usually from 38.3 µM), without a hit: top-dose activity change, negative = inhibition, most hits filed as inhibitors | actives 0.28% (n = 200,000); also: % is scaled to controls: 0 for no effect and ±100 for the full control effect; nearly all actives have a fitted effect of over 60% in size
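Inhibition of Kinase-Glo luciferase light generation was assessed at 10 uM ATP in pH 7.2 imidazole buffer, with luminescence measured after eight minutes at ambient temperature.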
NPC1 promoter act: NPC1 promoter activation; Huh7 NPC1 promoter luciferase reporter, 24 h; Potency, µM (doses to about 9.22 µM), without a hit: at the top dose activation, hits mostly activators; actives 2.4% (n = 320,000); AID 485313; also: % of control where 0% means no effect; nearly all actives have a fitted effect of over 60% in size
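Luciferase expression driven by the NPC1 promoter was measured in stably transfected Huh7 cells after a 24 h compound incubation, using a luciferase reagent and a luminescence read.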
ELG1 genotoxic: induces genotoxicity in HEK293T cells with luciferase-tagged ELG1; HEK293T ELG1-luciferase reporter, luminescence, 16 h; Potency, µM (top dose mostly 46 µM), inactives show at the highest dose activity change, positive = activation, hits mostly activators; actives 1.3% (n = 330,000); AID 504466; also: % of control where 0% means no effect; nearly all actives have a fitted effect of over 60% in size
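Genotoxic stress is detected as increased luminescence from luciferase-tagged ELG1 in HEK293T cells, measured with ONE-Glo after a 16 hr treatment at 37 °C.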
* hit, by the source's call; ? = inconclusive; / = no result given; [ ] = remark or other dose. Most compounds without a hit are left out; they make up all but 7.3% or so of the library. Calls follow the shape of the dose curve; as a rule, active = well fitted curve in the direction sought with a large enough effect; inconclusive = small, poorly fitted or top-dose-only effect, or another doubt; inactive = no such curve, though single readings can be large; an effect the other way counts as inactive or inconclusive. Potency is read from the fitted curve at half-maximal effect.

SMILES	SMN2 splice enh	FLuc counter	Rab9 prom act	Luc counter	NPC1 promoter act	ELG1 genotoxic
c1ccc(OCc2nc(-c3cccs3)no2)cc1	?	7.57µM*	3.16µM*	-7.2%	3.55µM*	12.6µM*
Cc1ccc(CCNC(=O)CCCn2c(=O)c3cccn3c3ccc(F)cc32)cc1	/	-5.1%	/	/	/	/
Cc1ccc(NC(=O)N/C=C/c2ccco2)c(C)c1	9.6%	?	-1.1%	3.5%	1.3%	4.2%
O=C1NN(c2ccccc2)C(=O)/C1=C/c1coc2ccccc2c1=O	1.3%	?	-8.1%	-1.9%	-2.6%	15.5%
CC(C)COC(=O)c1ccc2c(c1O)C(=O)c1ccccc1C2=O	?	1.35µM*	3.16µM*	-14.3%	2µM*	1.3µM*
Cc1ccc2c(c1)C(N1CCCC1=O)CC(c1ccco1)N2 (configuration not stated)	12.6µM*	1.2µM*	2.24µM*	11.2µM*	3.16µM*	?
O=C1CC(c2cc(-c3ccccc3)no2)C1	/	?	2.82µM*	/	?	?
CCn1c(C)nc2cc(-c3nc4n(n3)Cc3ccccc3-4)ccc21	-64.7%	0.0239µM*	-43.5%	2.24µM*	-47.7%	-18.5%
CCOC(=O)c1ccc2[nH]c3c(c2c1)CCCC3	/	10.7µM*	?	/	2.82µM*	23.1µM*
Cc1ccc(C(=O)O/N=C(\N)c2ccc(C(F)(F)F)cn2)cc1	/	2.13µM*	-5.2%	/	2.1%	14.6%
C=CCOc1ccc(/C=C(\C#N)C(=O)Nc2ccccn2)cc1	/	2.13µM*	4.3%	/	0.8%	-0.9%[9.26 µM]
COc1cccc2oc3ccc(C#CC4(N)CCCCC4)cc3c(=O)c12	/	6.01µM*	?	/	?	18.3µM*
Cc1ccc(-c2nc3cc(NC(=O)c4cc5ccccc5o4)ccc3o2)cc1Cl	-4.1%	5.9%	/	/	/	/
CCOc1cccc(NC(=O)/C(C#N)=C/c2cccnc2)c1	/	16.9µM*	-0.7%	/	-5.7%	0.2%
Cc1cc(N)n(-c2cc(C)c3ccccc3n2)n1	11.2µM*	2.69µM*	?	-17.5%	-4.4%	?
COc1cc(/C=C2/C(=N)N3C(c4ccccc4)=CSC3=NC2=O)ccc1OCC(=O)O	/	26.9µM*	1.3%	/	8.9%	-3.8%
COc1cc(/C=C2/C(=N)N3C(=NC2=O)SN=C3S(=O)(=O)C(C)C)ccc1OC(=O)c1ccco1	/	13.5µM*	-0.2%	/	5.3%	5.0%
COC(=O)C(NC(=O)CCc1c(C)nc2c(-c3ccccc3)c(C)nn2c1C)C(C)C (configuration not stated)	-12.8%	-9.2%	/	/	/	/
Nc1ncnc2nn([C@H]3O[C@@H](CO)[C@@H](O)[C@H]3O)nc12	-11.6%[9.22 µM]	/	/	-1.2%[7.66 µM]	/	/
O=C(Nc1nc2ccccc2[nH]1)c1ccccc1OC(F)F	/	0.953µM*	0.501µM*	/	0.794µM*	?
COc1cccc(Nc2ccc3cc(S(=O)(=O)N4CCC(C)CC4)ccc3n2)c1	/	-1.0%	/	/	/	/
CCOC(=O)c1ccc(NC2=CC(c3ccc(O)c(OCC)c3)N(c3ccc(C(=O)OCC)cc3)C2=O)cc1 (configuration not stated)	0.8%	3.9%	/	/	/	/
CN(C)C(=O)c1ccc(-c2nc(Nc3ccncc3)c3ccccc3n2)cc1	?	/	/	-2.5%	/	/
COc1cccc(/C=C(\C#N)c2nc3ccccc3[nH]2)c1OCC(=O)O	/	-26.1%	-0.9%	/	-1.2%	5.0%
O=C(Nc1ccc(N2CCN(C(=O)c3ccco3)CC2)c(Cl)c1)c1cccnc1	-9.3%	-2.4%	-6.4%	1.3%	-6.7%	-12.0%
SMILES	SMN2 splice enh	FLuc counter	Rab9 prom act	Luc counter	NPC1 promoter act	ELG1 genotoxic
COc1ccccc1OCc1cc(C(=O)N2CCCC(OCc3cccnc3)C2)no1 (configuration not stated)	/	13.5µM*	2.51µM*	/	1.78µM*	8.2µM*
O=C(N1CCN(c2ccccn2)CC1)C(Cl)(Cl)Cl	3.98µM*	-14.2%	13.7%	-5.8%	6.0%	0.9%
CC(=O)Nc1ccc(NC(=O)c2cc(-c3cccs3)on2)cc1	/	-8.8%	/	/	/	/
COc1ccc(C)cc1NC(=O)Cn1cc(S(=O)(=O)Cc2ccccc2Cl)c2ccccc21	/	-2.0%	/	/	/	/
O=C(O)CCCC(=O)Nc1cccc(-c2nc3ccccc3[nH]2)c1	-3.0%	12µM*	1.2%	0.7%	-1.7%	-0.5%
O=C(N/N=C/c1ccc(O)cc1)c1cc(C2CC2)[nH]n1	/	-18.3%	2.5%	/	0.1%	4.0%
c1ccn2c(SCc3ccc4c(c3)OCCO4)nnc2c1	11.2µM*	?	3.55µM*	-5.4%	?	20.6µM*
Cc1cc(COc2ccccc2OCc2cc(C)no2)on1	0.6%	0.7%	-3.0%	-0.3%	3.4%	-4.5%
COc1ccc(/C=C/C(=O)Nc2ccccc2C(=O)O)cc1	3.98µM*	0.426µM*	3.16µM*	-14.8%	0.447µM*	?
CCN(CC(=O)Nc1c(F)cccc1F)C(=O)c1ccc(COc2ccccc2)cc1	/	1.5%	6.5%	/	1.6%	-4.8%
COc1ccc(/C(O)=C/c2nc3ccccc3n(-c3ccccc3)c2=O)cc1	-26.3%	7.57µM*	25.8%	-2.8%	-2.5%	20.5%
COc1ccc(Cl)cc1NC(=O)Cn1cc(S(=O)(=O)Cc2cccc(Cl)c2)c2ccccc21	/	6.0%	/	/	/	/
COc1ccccc1NC(=O)Nc1nc(C(C)(C)C)cs1	5.8%	8.49µM*	15.2%	0.0%	-2.6%	-4.2%
O=C(COc1ccc2c(c1)CCC2)NCc1cccc(Cl)c1	/	-8.5%	-4.3%	/	-3.1%	-2.8%
COc1ccc(Cl)cc1NC(=O)c1cc2nc(-c3ccc(C)cc3)cc(C(F)(F)F)n2n1	4.5%	0.6%	/	/	/	/
COc1cccc(N2CCN(c3ccc4nnc(CCC(=O)O)n4n3)CC2)c1	2.7%	-0.5%	/	/	/	/
Cc1ccc(CSc2nnc(-c3cccs3)n2C)cc1	4.3%	-13.9%	9.6%	-0.9%	10.3%	7.2%
C/C(=N\NC(=O)c1ccccc1)c1ccc2c(c1)OCO2	26.8%	15.1µM*	2.82µM*	15.4%	?	18.4µM*
O=C(CNc1ccccc1Cl)c1ccc(Br)cc1	/	16.9µM*	0.6%	/	0.2%	-12.7%
COc1ccc(NC(=O)c2cccnc2)c([N+](=O)[O-])c1	10.3%	-6.4%	-27.3%	0.4%	-34.6%	-0.2%
CCN(CC)c1ccc(Nc2nc(-c3cccnc3)cs2)cc1	/	10.7µM*	3.16µM*	/	2.82µM*	11.4%
Cn1c(N)c(C(=O)COC(=O)c2cc(-c3ccccc3)nc3ccccc23)c(=O)n(C)c1=O	-3.7%	/	/	-0.8%	/	/
Cc1cc2oc(=O)c(CC(=O)O)c(C)c2c2occ(-c3ccc(F)cc3)c12	11.6%	6.75µM*	/	/	/	/
CCCOc1ccc(CSc2ncn[nH]2)cc1	?	10.7µM*	26.1%	4.2%	16.8%	?

Screening data (PubChem BioAssay)
